The text below walks through data of the supplement of paper PMC9262897, “Low-cost anti-mycobacterial drug discovery using engineered E. coli” (Nature Communications, 2022).

Structures can show the parent of a compound that is named as a salt. ± gives the standard deviation of the averaged measurements.

One test relates to E. coli TESEC Mtb DapB. The test is described as follows: growth (OD600 after 10 h); higher = more growth (less inhibition). The following applies: arabinose induction (level): High; compound 0.1 mM; raw OD600 reference: median of DMSO wells […], cell-free background 0.041. The protocol:
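TESEC E. coli strains in which the native enzyme is deleted and replaced by arabinose-inducible Mtb Asd, DapB, CysH or TrpD, each grown in its selective medium. Strains were screened against the Prestwick library at 0.1 mM and 1% DMSO in 384-well format at low and high arabinose induction. Growth is read as OD600 after 10 h in triplicate.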
As for `NS(=O)(=O)c1cc2c(cc1C(F)(F)F)NC(Cc1ccccc1)NS2(=O)=O` (stereo not given) [Bendroflumethiazide], the growth was found to be 0.217 ± 0.017.
Turning to `CCN1CCN(C(=O)N[C@@H](C(=O)N[C@@H]2C(=O)N3[C@@H]2SC(C)(C)[C@@H]3C(=O)O)c2ccccc2)C(=O)C1=O` [Piperacillin sodium salt], the growth was 0.204 ± 0.01.
Same read-out and setting: next, `Cc1cc(=O)oc2cc(O)ccc12` [Hymecromone]: 0.198 ± 0.0059; `C[C@]1(Cn2ccnn2)[C@H](C(=O)O)N2C(=O)C[C@H]2S1(=O)=O` [Tazobactam]: 0.195 ± 0.004.
On the same count and under the same terms, next, `C=Cc1c(C)c2cc3nc(cc4[nH]c(cc5nc(cc1[nH]2)C(C)=C5CCC(=O)O)c(CCC(=O)OC)c4C)[C@@]1(C)C3=CC=C(C(=O)OC)C1C(=O)OC.C=Cc1c(C)c2cc3nc(cc4[nH]c(cc5nc(cc1[nH]2)C(C)=C5CCC(=O)OC)c(CCC(=O)O)c4C)[C@@]1(C)C3=CC=C(C(=O)OC)C1C(=O)OC` (stereo not given in full) [Verteporfin]: 0.211 ± 0.024.
The compound `C[N+]1(C)CCC(OC(=O)C(O)(c2ccccc2)C2CCCC2)C1` (stereo not given) [Glycopyrrolate] gave a growth of 0.194 ± 0.025.
Same read-out and setting: next, `CC(=O)[C@H]1CC[C@H]2[C@@H]3C[C@H](C)C4=CC(=O)CC[C@]4(C)[C@H]3[C@@H](O)C[C@]12C` [Medrysone]: 0.179 ± 0.018.
Still for that read-out and setting: for `COc1ccc2[nH]cc(CCNC(C)=O)c2c1` [Melatonin] the value was 0.202 ± 0.026; for `O=S(=O)(O)c1cc(O)ccc1O` [Ethamsylate], 0.191 ± 0.013; for `Nc1nc2n[nH]nc2c(=O)[nH]1` [Azaguanine-8], 0.235 ± 0.032.
The compound `CC[N+](C)(CC)CCC[n+]1c(-c2ccccc2)c2cc(N)ccc2c2ccc(N)cc21` [Propidium iodide] registered a growth of 0.137 ± 0.027.
On the same count and under the same terms, next, `CC(=O)OCC(=O)[C@@]12N=C(C)O[C@@H]1C[C@H]1[C@@H]3CCC4=CC(=O)C=C[C@]4(C)[C@H]3[C@@H](O)C[C@@]12C` [Deflazacort]: 0.186 ± 0.0061; `O=C1c2ccccc2S(=O)(=O)N1CCCCN1CCN(c2ncccn2)CC1` [Ipsapirone]: 0.205 ± 0.026.
Regarding `CC(C)COCC(CN(Cc1ccccc1)c1ccccc1)N1CCCC1` (stereo not given) [Bepridil hydrochloride], the growth was found to be 0.0467 ± 0.0011.
Same read-out and setting: for `O=c1[nH]c(=O)n([C@H]2C[C@H](O)[C@@H](CO)O2)cc1I` [Idoxuridine] the value was 0.185 ± 0.0093.
The same measure, in the same setting: for `CN(C)CCC=C1c2ccccc2COc2ccccc21` [Doxepin hydrochloride] the value was 0.169 ± 0.013.
On the same count and under the same terms, for `CN1CCCN=C1/C=C/c1cccc(O)c1` [Oxantel pamoate] the value was 0.1953 ± 0.0019.
In the case of `CCN(CC)CCNc1ccc(CO)c2sc3ccccc3c(=O)c12` [Hycanthone], the growth is 0.21 ± 0.027.
Same read-out and setting: next, `C=CCc1ccccc1OCC(O)CNC(C)C` (stereo not given) [Alprenolol hydrochloride]: 0.183 ± 0.011.
`CN1Cc2c(N)cccc2C(c2ccccc2)C1` (stereo not given) [Nomifensine maleate] came in with a growth of 0.175 ± 0.013.

The test is the same for the next values; noted with them: arabinose induction (level): Low; compound 0.1 mM; raw OD600 reference: median of DMSO wells 0.227, cell-free background 0.041.
Turning to `NS(=O)(=O)c1cc2c(cc1C(F)(F)F)NC(Cc1ccccc1)NS2(=O)=O` (stereo not given) [Bendroflumethiazide], the growth was 0.268 ± 0.0034.
Turning to `CCN1CCN(C(=O)N[C@@H](C(=O)N[C@@H]2C(=O)N3[C@@H]2SC(C)(C)[C@@H]3C(=O)O)c2ccccc2)C(=O)C1=O` [Piperacillin sodium salt], the growth amounted to 0.207 ± 0.025.
`Cc1cc(=O)oc2cc(O)ccc12` [Hymecromone] returned a growth of 0.208 ± 0.032.
In turn, `C[C@]1(Cn2ccnn2)[C@H](C(=O)O)N2C(=O)C[C@H]2S1(=O)=O` [Tazobactam] displayed a growth of 0.19 ± 0.017.
`C=Cc1c(C)c2cc3nc(cc4[nH]c(cc5nc(cc1[nH]2)C(C)=C5CCC(=O)O)c(CCC(=O)OC)c4C)[C@@]1(C)C3=CC=C(C(=O)OC)C1C(=O)OC.C=Cc1c(C)c2cc3nc(cc4[nH]c(cc5nc(cc1[nH]2)C(C)=C5CCC(=O)OC)c(CCC(=O)O)c4C)[C@@]1(C)C3=CC=C(C(=O)OC)C1C(=O)OC` (stereo not given in full) [Verteporfin] yielded a growth of 0.277 ± 0.043.
Still for that read-out and setting: next, `C[N+]1(C)CCC(OC(=O)C(O)(c2ccccc2)C2CCCC2)C1` (stereo not given) [Glycopyrrolate]: 0.196 ± 0.011.
`CC(=O)[C@H]1CC[C@H]2[C@@H]3C[C@H](C)C4=CC(=O)CC[C@]4(C)[C@H]3[C@@H](O)C[C@]12C` [Medrysone] returned a growth of 0.18 ± 0.0064.
Same read-out and setting: for `COc1ccc2[nH]cc(CCNC(C)=O)c2c1` [Melatonin] the value was 0.23 ± 0.026.
On to `O=S(=O)(O)c1cc(O)ccc1O` [Ethamsylate], for which the growth was found to be 0.244 ± 0.025.
With `Nc1nc2n[nH]nc2c(=O)[nH]1` [Azaguanine-8], the growth was 0.26 ± 0.084.
In turn, `CC[N+](C)(CC)CCC[n+]1c(-c2ccccc2)c2cc(N)ccc2c2ccc(N)cc21` [Propidium iodide] came in with a growth of 0.111 ± 0.021.
With `CC(=O)OCC(=O)[C@@]12N=C(C)O[C@@H]1C[C@H]1[C@@H]3CCC4=CC(=O)C=C[C@]4(C)[C@H]3[C@@H](O)C[C@@]12C` [Deflazacort], the growth was determined as 0.23 ± 0.013.
On the same count and under the same terms, next, `O=C1c2ccccc2S(=O)(=O)N1CCCCN1CCN(c2ncccn2)CC1` [Ipsapirone]: 0.221 ± 0.021; `CC(C)COCC(CN(Cc1ccccc1)c1ccccc1)N1CCCC1` (stereo not given) [Bepridil hydrochloride]: 0.04587 ± 0.00031.
Still for that read-out and setting: next, `O=c1[nH]c(=O)n([C@H]2C[C@H](O)[C@@H](CO)O2)cc1I` [Idoxuridine]: 0.202 ± 0.03; `CN(C)CCC=C1c2ccccc2COc2ccccc21` [Doxepin hydrochloride]: 0.182 ± 0.013; `CN1CCCN=C1/C=C/c1cccc(O)c1` [Oxantel pamoate]: 0.218 ± 0.019.
Same read-out and setting: for `CCN(CC)CCNc1ccc(CO)c2sc3ccccc3c(=O)c12` [Hycanthone] the value was 0.163 ± 0.01; for `C=CCc1ccccc1OCC(O)CNC(C)C` (stereo not given) [Alprenolol hydrochloride], 0.284 ± 0.059; for `CN1Cc2c(N)cccc2C(c2ccccc2)C1` (stereo not given) [Nomifensine maleate], 0.181 ± 0.025.
